According to PubChem BioAssay AID720690 (Broad Institute, 2013):
Measured potencies and affinities stand elsewhere. Unmarked numbers belong to inactive results.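 How the source made its calls: active means every repeat run showing a signal drop whose fitted half-maximal concentration is at most twice the top tested concentration; inconclusive means repeat runs disagree, or flat partial drop, or poor fit; inactive means the rest.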

experiment: general mammalian cell viability loss – activator set, cherry-pick, cytotoxicity control for miR-122 modulator project, dose response (AID 720690); details: HEK293T viability, CellTiter-Glo luminescence, 48 h; series mostly up to 26 µM; activity change, negative = cytotoxicity: at the top concentration;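 further: 0% = neutral control wells and -100% = MG132 cytotoxic control wells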

Going from `COc1cccc(C(=O)Nc2ccc3c(c2)C(=O)N(C)[C@@H]2CC[C@H](CC(=O)NCc4ccc(F)cc4)O[C@@H]2CO3)c1` to `CN1C(=O)c2cc(NC(=O)c3ccccc3F)ccc2OC[C@H]2O[C@@H](CC(=O)NCc3ccc4c(c3)OCO4)CC[C@@H]21`, the “activity change, negative = cytotoxicity” value rises from -25.6% to -4.16%.

Compared with `CNC(=O)C[C@@H]1CC[C@@H]2[C@@H](COc3ccc(NC(=O)NC(C)C)cc3C(=O)N2C)O1`, `CNC(=O)C[C@@H]1CC[C@@H]2[C@H](COc3ccc(NC(=O)Nc4ccc(Cl)cc4)cc3C(=O)N2C)O1` is higher in “activity change, negative = cytotoxicity” value: -2.47% for the first, 2.54% for the second.

First: CC(C)CC#Cc1ccc2c(c1)O[C@H](CN(C)C(=O)c1cnccn1)[C@H](C)CN([C@@H](C)CO)S2(=O)=O
Second: COCC(=O)N(C)C[C@H]1Oc2cc(-c3ccccc3F)ccc2S(=O)(=O)N([C@@H](C)CO)C[C@@H]1C
The “activity change, negative = cytotoxicity” value of the first is higher: 2.29% for the first, -13.7% for the second.

Going from `C/C=C/c1ccc([C@H]2[C@H](CO)N[C@H]2CN(C)S(=O)(=O)c2ccccc2)cc1` to `CC(=O)N(C[C@@H]1N[C@@H](CO)[C@H]1c1ccc(-c2ccccc2)cc1)C(C)C`, the “activity change, negative = cytotoxicity” value rises from -14.5% to -5.09%.

Compared with `CCCCc1cc(=O)oc2cc(C)cc(OC(C)C(=O)O)c12` (stereo not given), `CCCCC(=O)OCC(=O)c1[nH]c(C)c(C(=O)OCC)c1C` is higher in “activity change, negative = cytotoxicity” value: -8.47% for the first, -3.31% for the second.

Compared with `CC(=O)N1[C@H](CO)[C@@H](c2ccccc2)[C@H]1CN(C(=O)NC(C)C)C1CCCC1`, `CCN(C[C@H]1[C@H](c2ccccc2)[C@@H](CO)N1C(=O)C1CC1)C(=O)NC1CCCC1` is higher in “activity change, negative = cytotoxicity” value: -6.13% for the first, -0.731% for the second.

Going from `OC(c1cc(C(F)(F)F)nc2c(Cl)cc(Cl)cc12)C1CCCCN1` (stereo not given) to `Cc1nnsc1Sc1cccc(C(F)(F)F)c1`, the “activity change, negative = cytotoxicity” value rises from -47.8% to 2.48%.

Going from `c1ccc(CCNc2nnnn2-c2ccccc2)cc1` to `O=C(COC(=O)c1ccccc1)Nc1cc(Cl)ccc1Oc1ccccc1`, the “activity change, negative = cytotoxicity” value rises from -6.71% to -5.95%.

Compared with `COc1cccc(S(=O)(=O)N(C)C[C@@H]2Oc3cc(C4=CCCC4)ccc3S(=O)(=O)N([C@H](C)CO)C[C@@H]2C)c1`, `COc1ccc(S(=O)(=O)Nc2cccc3c2O[C@H](CN(C)CC2CCCCC2)[C@@H](C)CN([C@H](C)CO)C3=O)cc1` is higher in “activity change, negative = cytotoxicity” value: -35.5% for the first, 3.99% for the second.

Compared with `C[C@H](CO)N1C[C@H](C)[C@H](CN(C)C(=O)Nc2ccc3c(c2)OCO3)Oc2ncc(-c3cccc(C(F)(F)F)c3)cc2C1=O`, `Cc1cc(C(=O)Nc2ccc3c(c2)C(=O)N(C)[C@@H]2CC[C@H](CC(=O)N[C@@H](C)c4ccccc4)O[C@H]2CO3)no1` is higher in “activity change, negative = cytotoxicity” value: -28.7% for the first, 7.69% for the second.

First: COC(=O)C[C@H]1CC[C@@H]2[C@H](COc3ccc(NC(=O)c4cc(F)cc(F)c4)cc3C(=O)N2C)O1
Second: COC(=O)C[C@H]1CC[C@H]2[C@@H](COc3ccc(NC(=O)Nc4c(C)noc4C)cc3C(=O)N2C)O1
The “activity change, negative = cytotoxicity” value of the first is higher: 4.97% for the first, 4.81% for the second.

First: CCCNC(=O)C[C@@H]1CC[C@@H]2[C@@H](COc3ccc(NS(=O)(=O)c4ccccc4C)cc3C(=O)N2C)O1
Second: CC(C)C(=O)Nc1ccc2c(c1)C(=O)N(C)[C@H]1CC[C@@H](CC(=O)NCCCN(C)C)O[C@H]1CO2
The “activity change, negative = cytotoxicity” value of the first is lower: -3.61% for the first, 5.88% for the second.

Going from `C/C=C/c1ccc([C@@H]2[C@@H](CO)N[C@@H]2CN(C(=O)C2CCCC2)C(C)C)cc1` to `CN1C[C@H]2[C@@H](c3ccccc31)[C@@H](CO)N2C(=O)C1CCOCC1`, the “activity change, negative = cytotoxicity” value rises from -0.101% to 3.96%.

Going from `CN(C)C(=O)C[C@@H]1CC[C@@H]2[C@@H](COc3ccc(NC(=O)C4CC4)cc3C(=O)N2C)O1` to `CCCNC(=O)Nc1ccc2c(c1)C(=O)N(C)[C@@H]1CC[C@@H](CC(=O)NCC3CCCCC3)O[C@H]1CO2`, the “activity change, negative = cytotoxicity” value falls from 6.71% to -5.32%.

First: Cc1cc(C)cc(NC(=O)c2ccc(CSc3nnc(C)s3)cc2)c1
Second: COc1ccc(-c2cn3c(C)c(C(=O)Nc4cccc(NC(C)=O)c4)sc3n2)cc1
The “activity change, negative = cytotoxicity” value of the first is lower: -16.6% for the first, 39.5% for the second.

Compared with `CO[C@H]1CN(C)C(=O)c2ccc(NC(C)=O)cc2OC[C@@H](C)N(C(=O)CC2CC2)C[C@H]1C`, `CCCC(=O)Nc1ccc2c(c1)C(=O)N(C)[C@H]1CC[C@H](CC(=O)NCCN3CCCCC3)O[C@@H]1CO2` is lower in “activity change, negative = cytotoxicity” value: -2.04% for the first, -4.25% for the second.

First: CNC(=O)C[C@@H]1CC[C@H]2[C@@H](COc3ccc(NC(=O)c4cccc(OC)c4)cc3C(=O)N2C)O1
Second: CN1C(=O)c2cc(NC(=O)c3cccs3)ccc2OC[C@@H]2O[C@@H](CC(=O)NCCN3CCCCC3)CC[C@@H]21
The “activity change, negative = cytotoxicity” value of the first is higher: 9.81% [at 23.5 µM] for the first, -7.8% [at 23.5 µM] for the second.

For `CN(C)CCNc1ncnc2c1sc1nc(N3CCOCC3)c3c(c12)CC(C)(C)SC3`, the “activity change, negative = cytotoxicity” value was -11.7% [at 12 µM].
